SMILES strings stand for the structures. Hit rate of the full screen: of about 320,000 compounds, about 2,100 (0.66%) were called active. Inconclusive results (about 53%) are left out. The call rests on the fitted dose curve; in most records, active means well fitted inhibition curve with a large enough effect in the signal ratio, with a control signal flat (not every such curve was filed as active); inconclusive means small, poorly fitted or top-dose-only effect, or effect the other way, or a change in a side signal; inactive means flat fitted curve, though single readings scatter; the % refers to the signal ratio. The entries come from a sample that favours actives as a whole.

Data on 45 compounds can be found in PubChem BioAssay AID2685 (National Center for Advancing Translational Sciences (NCATS), 2010).
Potency means the concentration at half of the fitted maximal effect.

The assay is described as follows: qHTS Assay for Lipid Storage Modulators in Drosophila S3 Cells.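 On cell number change: cells counted by Cell Tracker Red CMTPX staining in the red channel.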 On lipid storage change, negative = inhibition: on the % scale 0 is the no-effect control and ±100 the full control effect. Particulars: BODIPY lipid droplet fluorescence, 18-24 h, cells fed with added oleic acid; cell number change: measured here: cell count max response; series mostly up to 46.1 µM; lipid storage change, negative = inhibition: at the top concentration. The text has this: NIH Molecular Libraries Probe Production Centers Network [MLPCN] NIH Chemical Genomics Center [NCGC] MLPCN Grant: 1 R03 MH085686-01 Assay Submitter (PI): Beller, Mathias; Max-Planck-Institut fur Biophysikalische Chemie NCGC Assay Overview: Storing lipids as a reservoir for energy or the anabolism of elementary metabolites is a common feature of probably all cells and is conserved from bacteria to humans. The universal cellular lipid storage organelle is the so-called lipid storage droplet (LD). Although ubiquitous, LDs share a simple structure composed of a hydrophobic core that harbors the storage lipids, which is shielded by a droplet-specific phospholipid monolayer to which proteins are attached. The current model of LD biogenesis involves an incorporation of the lipid core into the membrane leaflets of the endoplasmic reticulum (ER) followed by a subsequent budding-like maturation of a LD, which ultimately pinches off. Once released, LD volume can increase by localized lipogenesis or fusion of existing droplet. Storage lipids are re-mobilized enzymatically by lipase activity. Lipase regulation in the adipocyte is heavily studied and involves multiple components including catecholamine signaling, the LD-associated proteins Perilipin and comparative gene identification (CGI-58) and at least two lipases named hormone sensitive lipase (HSL) and adipocyte triglyceride lipase (ATGL). LD regulation outside of the adipocyte is poorly understood and only few components are known. However, there is an urgent need to learn more about ectopic fat depots as mislocalized storage of lipids, for example in the liver or muscle, is an eminent health problem associated with insulin resistance or the metabolic syndrome. We developed a laser-scanning cytometer assay to enable 1,536-well screening and combined the results of the small molecules screen with an RNAi database based on lipid storage.
Triacsin C (Sigma-Aldrich T-4540), an inhibitor of long-chain fatty acyl CoA synthetase that blocks synthesis of triglycerides, was used as a positive control for lipid under-storage. A total of 23 nL of compound solution of different concentrations were transferred to the assay plates using a Kalypsys pin tool equipped with a 1,536-pin array containing 10-nL slotted pins (FP1S10, 0.457-mm diameter, 50.8 mm long; V&P Scientific). One microliter of oleic acid (400 uM) was added, and the plate was lidded with stainless steel rubber gasket lined lids containing pinholes. […] Fluorescence was detected by excitation of the fluorophores with a 488-nm laser on an Acumen Explorer (TTP Lab Tech). The total intensity in channel 2 (500-530 nm) reflected lipid droplet accumulation. Cells were detected using channel 3 (575-640 nm) with 5-um width and 100-um depth filters. The ratio of the number of objects in PMT channel 2 over the number of objects in PMT channel 3 was also calculated. Percent activity was computed relative to an internal control (100% inhibited lipid droplet deposition due to the presence of 20 uM Triacsin C), which was added to 32 wells/plate.
On the technique in general: Quantitative high-throughput screening tests each substance at several concentrations.
Consider `CN(CC(=O)Nc1c(Cl)cccc1Cl)C(=O)c1ccncc1`, for which the call was inactive and the cell number change was found to be 22.3%.

As for `O=C(COc1ccc(F)cc1)NCCCn1ccnc1`, the Potency was 25.9 µM (active) and the cell number change was -6.85%.

As for `CCOC(=O)C(NC(=O)c1ccc(F)cc1)(Nc1nnc(C)s1)C(F)(F)F` (stereo not given), the outcome was inactive and the cell number change is 2.37%.

Take `CCOc1cccc(C(=O)Nc2ccc3ccccc3c2)c1`: the compound was called inactive and the cell number change was found to be 17.9%.

On to `O=C1OCCC1Sc1nnc(-c2ccc(Br)cc2)o1` (stereo not given), for which the “lipid storage change, negative = inhibition” value is 5.68% (inactive) and the cell number change is 7.55%.

As to `Cc1ccc(C(C)C)c(OCC(=O)NNC(=O)CC2OC(=O)c3ccccc32)c1` (stereo not given), the outcome is “inactive [at 0.0737 µM]”.

Consider `CCCCCOC(=O)c1ccccc1C(=O)O`, for which the “lipid storage change, negative = inhibition” value is 22.4% (inactive) and the cell number change was 16.1%.

Turning to `COc1ccc(NC(C)=O)cc1S(=O)(=O)NC(Cc1ccccc1)C(=O)O` (stereo not given), the “lipid storage change, negative = inhibition” value is 17.4% (inactive) and the cell number change came to -4.53%.

In the case of `CC(C(=O)N1CCc2ccccc21)N1CCc2ccccc2C1` (stereo not given), the “lipid storage change, negative = inhibition” value was -5.94% (inactive) and the cell number change worked out at -14.5%.

For the compound `CC1CCCN(S(=O)(=O)c2ccc(NC(=O)CNC3CCCC3)cc2)C1` (stereo not given), the outcome was inactive and the cell number change is -7.89%.

As to `O=C(O)c1ccc(CSc2nnc(-c3ccco3)o2)cc1`, the Potency is 1.84 µM (active).

For the compound `COc1cccc(-c2nc(-c3ccccn3)no2)c1`, the “lipid storage change, negative = inhibition” value is 4.98% (inactive) and the cell number change was -6.27%.

As for `CCc1ccccc1N1CCN(S(=O)(=O)c2cc(OC)ccc2OC)CC1`, the compound was called inactive.

In the case of `CCN(CC(=O)Nc1c(F)cccc1F)C(=O)c1ccc(S(=O)(=O)N2CCCC2)cc1`, the call was inactive and the cell number change was 23.3%.

`COc1ccc(Nc2c3c(nc4ccc(C)cc24)CCC3)cc1`: the Potency is 20.6 µM (active) and the cell number change was 0.901%.

For `O=C(Nc1ccccc1C(=O)NCCCN1CCOCC1)c1ccccc1`, the “lipid storage change, negative = inhibition” value was 12.1% (inactive) and the cell number change is 15.2%.

Consider `O=S(=O)(Nc1ccc(F)cc1)c1ccc(NS(=O)(=O)c2cccs2)cc1`, for which the Potency is 3.66 µM (active) and the cell number change was determined as 5.22%.

In the case of `CC(=O)C(Sc1nnnn1-c1ccc(O)cc1)c1ccccc1` (stereo not given), the “lipid storage change, negative = inhibition” value was 5.34% (inactive) and the cell number change was 5.67%.

For the compound `CC1(C)O[C@H]2CC(=O)OC[C@@]23C1CC(=O)[C@]1(C)C3CC[C@@]2(C)[C@H](c3ccoc3)OC(=O)[C@H]3O[C@]321` (stereo not given in full), the compound was called inactive.

Turning to `COc1ccc(C2(c3ccc(OC)cc3)NC(=O)N(CC(=O)N3CCOCC3)C2=O)cc1`, the Potency was 0.231 µM (active) and the cell number change is 8.58%.

For `CC(C)CNC(=O)CC1Nc2ccccc2NC1=O` (stereo not given), the Potency was 10.3 µM (active) and the cell number change is -19.4%.

Turning to `COc1cccc(N(C(=O)CS(=O)CC(=O)Nc2ccc(F)cc2)C(C(=O)NC2CCCCC2)c2cccs2)c1` (stereo not given), the “lipid storage change, negative = inhibition” value is -10.8% (inactive) and the cell number change is -4.8%.

On to `Cc1ccccc1NC(=O)Cc1nnc(N)s1`, for which the “lipid storage change, negative = inhibition” value is 0.0585% (inactive) and the cell number change was determined as -0.0956%.

In the case of `O=C1CN(C(=O)COC(=O)Cc2ccsc2)c2ccccc2N1`, the “lipid storage change, negative = inhibition” value was 3.29% (inactive) and the cell number change was 4.09%.

Consider `O=C(NCc1c(Cl)cccc1Cl)c1ccc2nnsc2c1`, for which the compound was called inactive and the cell number change is 12.5%.

As for `CN1CCN(S(=O)(=O)c2csc(C(N)=O)c2)CC1`, the compound was classed as inactive.

Consider `N#C/C(=C/c1cccc([N+](=O)[O-])c1)C(=O)Nc1ccccc1O`, for which the “lipid storage change, negative = inhibition” value is 1.09% (inactive) and the cell number change was 0.725%.

In the case of `CC(=O)OCC(OC(C)=O)C(OC(C)=O)C(OC(C)=O)C(=O)Nc1ccccc1` (stereo not given), the “lipid storage change, negative = inhibition” value is -3.16% (inactive) and the cell number change was 13.3%.

As for `c1ccc(-n2nnnc2CN2CCOCC2)cc1`, the “lipid storage change, negative = inhibition” value was -2.17% (inactive) and the cell number change stood at -7%.

Regarding `O=c1[nH]c2ccccc2n2c(-c3ccncc3)nnc12`, the “lipid storage change, negative = inhibition” value is -8.9% (inactive) and the cell number change is -11.8%.

As for `CC(=O)N1CCN(S(=O)(=O)c2cccc(C(=O)OCc3cccc(F)c3)c2)CC1`, the Potency was 6.51 µM (active) and the cell number change worked out at -11.8%.

Take `COc1ccc(C2CC(=O)C3=C(C2)Nc2ccccc2N(C(=O)CCC(=O)O)C3c2ccc(F)cc2)cc1OC` (stereo not given): the “lipid storage change, negative = inhibition” value was -11.3% (inactive) and the cell number change amounted to -2.28%.

As to `COCCCNC(=S)N(Cc1ccccc1)Cc1ccccc1`, the “lipid storage change, negative = inhibition” value was -3.1% (inactive) and the cell number change was determined as -0.836%.

Take `CC(C(=O)N1CCc2ccccc2C1)N(c1ccccc1)S(C)(=O)=O` (stereo not given): the Potency was 2.06 µM (active) and the cell number change was -18%.

With `CCCc1cc(=O)c2c(O)cccc2o1`, the “lipid storage change, negative = inhibition” value is 0.102% (inactive) and the cell number change was -3.96%.

Turning to `C=CCSc1nnc(NC(=O)C2CC(=O)N(Cc3ccc(C)cc3)C2)s1` (stereo not given), the “lipid storage change, negative = inhibition” value is 18.9% (inactive) and the cell number change came out at -7.78%.

On to `Cc1[nH]n(C)c(=O)c1[N+](=O)[O-]`, for which the “lipid storage change, negative = inhibition” value was 17.8% (inactive) and the cell number change was 4.99%.

Turning to `O=C(COc1nsnc1N1CCOCC1)N1CCOCC1`, the “lipid storage change, negative = inhibition” value was -15% (inactive) and the cell number change was -23.3%.

For the compound `CC(=O)N(C)c1ccc(NC(=O)c2ccc([N+](=O)[O-])cc2Cl)cc1`, the compound was classed as inactive and the cell number change came out at 1.5%.

`O=C(Cc1ccccc1)NCC(=O)N/N=C/c1ccc([N+](=O)[O-])s1`: the Potency is 16.4 µM (active) and the cell number change came to 17.1%.

For the compound `COc1ccc2c(c1OC)C(=O)N1C2SC[C@H]1C(=O)NC1CC1` (stereo not given in full), the “lipid storage change, negative = inhibition” value was -17.9% (inactive) and the cell number change amounted to -0.291%.

For the compound `COCCCNC(=O)c1c(-c2ccccc2)noc1C`, the “lipid storage change, negative = inhibition” value was 9.31% (inactive) and the cell number change turned out to be 19.6%.

With `Cc1ccnc(NS(=O)(=O)c2cccc([N+](=O)[O-])c2)c1`, the “lipid storage change, negative = inhibition” value was -5.01% (inactive) and the cell number change is 3.2%.

In the case of `Cc1ccccc1Nc1nnc(SCC(=O)Nc2ccccc2[N+](=O)[O-])s1`, the compound was called inactive and the cell number change is -4.61%.

Regarding `CC1CCN(Cc2cc(=O)oc3ccc4ccccc4c23)CC1`, the “lipid storage change, negative = inhibition” value was 9.37% (inactive) and the cell number change stood at 16.9%.
